# In article PMC4552634, “A New Set of Chemical Starting Points with Plasmodium falciparum Transmission-Blocking Potential for Antimalarial Drug Discovery” (PLoS ONE, 2015):
# Screen size: about 13,000 compounds; about 3,200 (25%) showed an effect of 50% or more. The list shows a part of the results.
# Test system: P. falciparum stage V gametocytes
# Parameters: BacTiter-Glo ATP luminescence viability of purified stage V gametocytes in 384-well plates, per cent inhibition versus DMSO
# Details: 48 h, 5 µM; inhibitor
row,SMILES,% Inhibition [%]
1,Cc1cccc2[nH]c(-c3cccc(-c4ccc(NC(=O)C(C)CN5CCN(C)CC5)cc4)c3)nc12 (stereo not shown) [TCMDC-137151],58.09
2,CCCCc1cc(=O)oc2cc(C)cc(OCc3ccccc3F)c12 [TCMDC-125642],42.72
3,COC(=O)[C@@H](NC(=O)[C@H](Cc1ccc(OC)c(OC)c1)Nc1ccc(C#N)c2ccccc12)c1ccc(O)cc1 [TCMDC-136637],53.18
4,NCC1CCCN1Cc1cccc(-c2ccc(-c3nc4cc(C(F)(F)F)ccc4[nH]3)s2)c1.O=C(O)C(F)(F)F (stereo not shown) [TCMDC-132992],36.35
5,CC(C)c1cccc(OCC2CCN(c3ncc(C(=O)NC4CC4)cc3Cl)CC2)c1 [TCMDC-134260],-10.41
6,CC(C)(C)c1ccc(NC(=O)c2ccc(CN3CCCN(CC4CCCCC4)CC3)cc2)cc1 [TCMDC-136428],-70.52
7,CC[C@@]1(O)C(=O)OCc2c1cc1n(c2=O)Cc2c-1nc1cc3c(cc1c2CN1CCOCC1)OCO3 [TCMDC-131876],7.387
8,O=C(/C=C/c1ccc(Cl)c(Cl)c1)NCCCCCN1CCC(NC(=S)Nc2ccc(Cl)cc2Cl)CC1 [TCMDC-135902],24.59
9,CCOc1ccc(-c2nonc2NC(=O)c2ccccc2OC)cc1OCC [TCMDC-125198],87.63
10,CC(C)CN(Cc1c(O)ccc2[nH]c(-c3ccc(F)cc3F)nc12)CC(C)C [TCMDC-136358],-65.39
11,O=C(CN1C(=O)CC1S(=O)(=O)Cc1ccco1)NCCCCCCc1ccc(F)cc1 (stereo not shown) [TCMDC-139032],21.56
12,O=C(/C=C/c1ccc(Cl)cc1)NCCCCCN1CCC(C(=O)Nc2ccc(Cl)c(Cl)c2)CC1 [TCMDC-136123],-40.47
13,O=C(Nc1ccc(OC2CCN(Cc3ccsc3)CC2)c(Cl)c1)c1ccc(F)cc1 [TCMDC-134272],-4.957
14,COc1cccc(CCc2nc3c(N4CCC(Cc5ccccc5)CC4)cccc3n2CC2CNCCO2)c1 (stereo not shown) [TCMDC-133535],83.91
15,Cc1cnc(C(=O)Nc2cccc(-c3csc(-c4nc5ccccc5[nH]4)c3)c2)cn1 [TCMDC-132401],-83.32
16,CCCCCc1cnc2nc(N)nc(N)c2c1 [TCMDC-137922],-4.326
17,N#Cc1ccc(N[C@@H](CC2CCCCC2)C(=O)Nc2ccc(-c3ccccc3)cc2)c2ccccc12 [TCMDC-136629],57.71
18,COc1ccc(NC(=O)CCNc2cc(C)nc(NCCOc3ccccc3)n2)cc1 [TCMDC-134876],16.63
19,O=C(Cn1c(SCc2cccc(F)c2F)cc(=O)c2ccccc21)N(CCN1CCCCC1)Cc1ccc(-c2ccc(C(F)(F)F)cc2)cc1 [TCMDC-141466],112.5
20,C[C@H](NC(=O)c1c(CN2CCC(NC(=O)CC(C)(C)C)CC2)c(-c2cccs2)nc2ccccc12)C1CCCCC1 [TCMDC-141792],25.58
21,CC[C@H](N=C(Nc1ccc(C#N)cc1O)Nc1cccc(Cl)c1Cl)c1ccccc1 [TCMDC-140225],74.86
22,Oc1c(Br)cc2oc3c(c2c1CNCc1ccccc1)CCCC3 [TCMDC-124248],19.71
23,CN1CC=C(c2c[nH]c3ccc(Sc4ccccc4)cc23)CC1 [TCMDC-138969],5.413

row,SMILES,% Inhibition [%]
1,COc1ccc2nc3cc(Cl)ccc3c(NCCCCN)c2c1 [TCMDC-137526],92.71
2,CCC(C)(CC)C(=O)n1ncc2c3c(N)nc(N)nc3ccc21 [TCMDC-137335],-46.13
3,Cc1nn(CC(C)C)c2sc(C(=O)Nc3nc(-c4ccccn4)cs3)cc12 [TCMDC-125461],62.82
4,O=C(/C=C/c1ccc(Cl)c(Cl)c1)N1CCC(CCCN2CCC(c3c[nH]c4ccccc34)CC2)CC1 [TCMDC-139795],25.74
5,CCn1ncc(Cl)c1CN(C)S(=O)(=O)c1ccc(Br)cc1 [TCMDC-124902],30.97
6,CCOc1cc2ncnc(Nc3ccc(OCc4c(Cl)cccc4Cl)c(OC)c3)c2cc1OCC [TCMDC-131927],-5.801
7,Cc1ccccc1N1CCN(c2ccc(C(=O)Nc3ccccc3)cn2)CC1 [TCMDC-134582],6.226
8,CCn1cc(C=C2Oc3c(ccc(O)c3CN3CCCCC3)C2=O)c2ccccc21 [TCMDC-124888],37.53
9,CC(C)CN(c1nc(C(=O)NNC(=O)[C@H](CC2CC2)NC(=O)c2cc3cc(OCCN(C)C)ccc3o2)cs1)C1CC1 [TCMDC-139231],-13.37
10,O=C(N[C@@H](Cc1ccccc1)CN1CCC(Oc2ccc(F)cc2)CC1)c1ccc(OCCCN2CCCCC2)cc1 [TCMDC-135416],28.27
11,Oc1ccc(-c2ccccc2)cc1CNC1CCCCC1 [TCMDC-137603],-11.44
12,CCOC(=O)c1ccc(NC(=O)Nc2cccc(-c3cccc(-c4nc5c(C)cccc5[nH]4)c3)c2)cc1 [TCMDC-133264],-4.791
13,COc1ccc(NS(=O)(=O)c2ccccc2Br)cc1N1CCN(C)CC1 [TCMDC-139092],-23.57
14,COc1ccc2nccc([C@@H](O)CN3CCC(NCc4ccc5c(c4)NC(=O)CO5)CC3)c2c1 [TCMDC-140793],20.76
15,CN1CCC(N2CCN(C(=O)c3cccc(-c4cccc(-c5nc6ccccc6[nH]5)c4)c3)CC2)CC1 [TCMDC-132312],7.191
16,O=C(/C=C/c1ccc(Cl)c(Cl)c1)NCCCCCN1CCC(CCNC(=O)C2(c3ccc(Cl)cc3)CC2)CC1 [TCMDC-140000],67.34
17,Nc1nonc1-c1nc2c(-c3cccc(Cl)c3)nccc2n1CCCNC(=O)Cc1ccc(Cl)cc1 [TCMDC-135207],32.87
18,Cc1cc(CNC(=O)c2ccc(-c3ccc(-c4nc5cc(C(F)(F)F)ccc5[nH]4)s3)cc2)on1 [TCMDC-132481],-11.54
19,Oc1ccc2nc(NCCCc3ccccc3)nc(NCCc3ccccc3)c2c1 [TCMDC-138406],91.92
20,COCCCNc1sc(S(=O)(=O)c2ccccc2)nc1S(=O)(=O)c1ccc(C)cc1 [TCMDC-125275],-13.04
21,CN1CCCc2cc(NC(=O)c3cc(-c4ccc(Cl)cc4)cs3)ccc2C1 [TCMDC-134050],7.243
22,Cc1cc(SC(C)(C)C)cc2c(Cl)c(C(N)=O)cnc12 [TCMDC-135415],114.9
23,CC[C@H]1CN2CC[C@H]1C[C@H]2[C@H](O)c1ccnc2ccc(C#N)cc12 [TCMDC-138234],18.99
